Sampled rows, rich in hits. Any-hit rate of the full collection: about 2.8%.
PAFAH1B3 inh – blocks human PAF acetylhydrolase 1B catalytic subunit 3 | Q15102 | recombinant PAFAH1B3, FP-rhodamine probe, fluorescence polarization | inhibition, % at 3.39 µM | 0.28% of 340,000 active | AID 492972;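 active means inhibition above the screen-wide average of all tested compounds plus 3 SD, cut at about 25% in these data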;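 further: 0% = enzyme with DMSO only and 100% = wells lacking PAFAH1B3 protein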
Target sequence (Q15102 whole entry, looked up): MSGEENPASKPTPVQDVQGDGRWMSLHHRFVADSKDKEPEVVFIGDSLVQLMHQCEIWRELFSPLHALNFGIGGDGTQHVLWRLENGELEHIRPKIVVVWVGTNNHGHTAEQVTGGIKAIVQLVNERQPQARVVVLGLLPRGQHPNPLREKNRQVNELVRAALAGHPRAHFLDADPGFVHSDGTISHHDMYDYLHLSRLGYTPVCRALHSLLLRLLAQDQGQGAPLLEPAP
PAFAH2 FP inh – PAFAH2 (human) inhibition; Q99487; inhibition, % at 3.39 µM; recombinant PAFAH2, FP-rhodamine activity probe, fluorescence polarization; 0.99% of 340,000 active; AID 492956;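 active means inhibition above the mean over all tested compounds plus 3 SD, cut at about 30% in these data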;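 further: inhibitors block probe labeling of enzyme so polarization drops; 0% = enzyme with DMSO and 100% = wells lacking PAFAH2 protein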
PAFAH1B2 FP inh – PAFAH1B2 (human) inhibition; P68402; recombinant PAFAH1B2, FP-rhodamine activity probe, fluorescence polarization; inhibition, % at 3.39 µM; 1.2% of 340,000 active; AID 492953;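 active means inhibition above the mean of all tested compounds plus 3 SD, cut at about 24% in these data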;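 further: 0% = enzyme with DMSO and 100% = wells lacking PAFAH1B2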
Target sequence (P68402 whole entry, looked up): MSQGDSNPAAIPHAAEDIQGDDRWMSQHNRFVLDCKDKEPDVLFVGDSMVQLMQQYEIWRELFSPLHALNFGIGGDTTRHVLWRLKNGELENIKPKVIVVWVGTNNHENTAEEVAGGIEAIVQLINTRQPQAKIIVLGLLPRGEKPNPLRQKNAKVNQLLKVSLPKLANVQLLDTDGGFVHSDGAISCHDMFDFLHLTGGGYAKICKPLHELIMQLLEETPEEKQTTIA
DAGLB inhibitor – blocks human DAGLB lipase activity; Q8NCG7; HEK293T DAGLB membrane lysate, EnzChek fluorogenic substrate; inhibition, % at 5.17 µM; 0.059% of 340,000 active; AID 504411; in the data active means inhibition above about 34%;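 further: 0% = enzyme with vehicle and 100% = wells lacking enzyme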
pPAFAH FP inh – pPAFAH (human) enzyme inhibition. Q13093. recombinant pPAFAH, FP-rhodamine probe fluorescence polarization. inhibition, % at 3.39 µM. 1.5% of 330,000 active;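 active means inhibition above the mean inhibition across the screen plus 3 SD, cut at about 25% in these data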;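 further: inhibitors block binding of the rhodamine activity-based probe so polarization drops; 0% = enzyme with DMSO and 100% = wells lacking pPAFAH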
HTRA1 inhibitor – inhibitors of human serine peptidase HTRA1; Q92743; recombinant HTRA1, FP-rhodamine activity-based probe, fluorescence polarization; inhibition, % at 5.96 µM; 0.5% of 340,000 active; AID 504803; in the data active means inhibition above about 36%;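 further: 0% = enzyme with DMSO and 100% = wells lacking enzyme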
PAFAH1B3 conf FP – confirmation of human PAFAH1B3 inhibitors | inhibition, % at 3.39 µM | 30% of 390 active | AID 493032 | recombinant PAFAH1B3, FP-Rh activity-based probe, fluorescence polarization | shares compounds with PAFAH1B3 inh;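 active means average inhibition over triplicate runs above the hit cutoff set in the earlier primary screen, cut at about 25% in these data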;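 further: 0% = enzyme with DMSO and 100% = wells lacking PAFAH1B3 protein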
* hit, by the source's call; x = not tested or not shown.

SMILES	PAFAH1B3 inh	PAFAH2 FP inh	PAFAH1B2 FP inh	DAGLB inhibitor	pPAFAH FP inh	HTRA1 inhibitor	PAFAH1B3 conf FP
CCOC(=O)[C@@H]1CSCCS(=O)(=O)N1	1	-5	1	-6	x	0	x
O=C(NNC(=O)c1ccc2ccccc2c1O)NC1CCCCC1	30*	3	11	5	x	20	25
C[C@H](NC(=O)C1CC(=O)N(c2ccc3c(c2)OCCO3)C1)C(=O)NCc1ccco1 (stereo not given in full)	3	-7	8	-2	8	3	x
C=CCN(C(=O)c1ccc(Cl)cc1)c1ccccc1C(=O)NCC(=O)O	11	9	9	1	5	-2	x
Cc1cc(C)nc(N2CCC(C(=O)Nc3ccc(Oc4ccccc4)cc3)CC2)n1	108*	5	2	2	-2	-5	10
C[C@H](CO)N1C[C@H](C)[C@H](CN(C)S(=O)(=O)c2cccs2)Oc2ccc(NC(=O)Nc3ccc4c(c3)OCO4)cc2CC1=O	28*	17	18	3	11	-5	12
COc1ccc(N(/N=C2\Sc3ccccc3C2=O)C(C)=O)cc1	54*	19	22	-3	x	-2	60*
COc1ccc(/C=C/C(=O)NC(=S)Nc2cc([N+](=O)[O-])ccc2O)cc1OC	35*	9	18	14	18	6	31*
CN=c1sc2c(n1C)C(=O)c1ccccc1C2=O	42*	14	13	2	x	4	29*
CC(=O)N1CCN(c2ccc(NCc3ccc(C)cc3)cc2)CC1	0	7	7	3	18	24	x
C=CCn1c(O)c(N=Nc2ccccc2O)c2ccccc21	26*	4	13	17	14	23	13
O=C(Cc1c(Cl)cccc1Cl)N1CCN(S(=O)(=O)c2cccs2)CC1	-4	8	3	-3	-1	-7	x
CCN(CC)c1ccc(C=Nc2ccc(C)cc2)c(O)c1	3	7	2	0	8	-5	x
Cc1ccc(CNC(=O)CCn2cc(-c3ccc(C)cc3)nc2-c2ccncc2)cc1	2	-1	16	1	7	-3	x
CN(C)c1cccc(C(=O)OCC(=O)NC(=O)NCc2ccccc2)c1	10	-2	2	1	6	8	x
COc1ccccc1NS(=O)(=O)c1ccc2[nH]c(=O)[nH]c2c1	5	4	3	2	5	3	x
Cc1[nH]c2ccccc2c1/C=N/n1cnnc1	8	6	9	-2	2	-1	x
COc1ccccc1NC(=O)NNC(=O)c1cc2ccccc2cc1O	32*	2	10	8	22	33	45*
CC(=O)N(Cc1ccc(F)cc1)C1=C(NCc2ccccc2)C(=O)c2ccccc2C1=O	42*	8	11	24	x	2	25
COc1ccc(C)cc1NC(=O)C1CC1c1ccccc1 (stereo not given)	10	2	2	-4	7	-12	x
Cc1cccc(NC(=O)NNC(=O)c2ccc3ccccc3c2O)c1	43*	-6	18	4	x	15	82*
CC(C)c1nn2c(=O)cc(COc3cccc(NC(=O)c4ccco4)c3)nc2s1	7	-27	4	3	-5	-3	x
CC(C)CCCC(C)NC(=O)c1cc(S(=O)(=O)N2CCCCC2)ccc1N1CCOCC1 (stereo not given)	7	6	3	-6	8	1	x
S=C(NCCc1ccc(Cl)cc1)NCc1ccccc1	6	-2	17	-5	5	-21	x
Cc1ccc(NC(=O)NNC(=O)c2cc3ccccc3cc2O)cc1	46*	-13	21	4	21	18	76*
SMILES	PAFAH1B3 inh	PAFAH2 FP inh	PAFAH1B2 FP inh	DAGLB inhibitor	pPAFAH FP inh	HTRA1 inhibitor	PAFAH1B3 conf FP
COc1ccc(NC(=O)c2c(N)cnn2C)cc1	-3	2	0	-4	6	4	x
C[C@@H]1CN([C@@H](C)CO)C(=O)Cc2cc(NS(=O)(=O)c3cn(C)cn3)ccc2O[C@@H]1CN(C)C(=O)Nc1ccccc1	26*	-4	3	-2	6	-3	10
COc1ccccc1N(/N=C1\Sc2ccccc2C1=O)C(C)=O	51*	4	10	-1	11	4	54*
Cc1ccc(S(=O)(=O)/N=C2\C(=O)c3ccccc3C([O-])=C2n2cc[n+](CCC(C)C)c2)cc1	26*	5	7	7	10	-1	22
O=C1N/C(=C\c2ccc(O)cc2)C(=O)c2ccccc21	33*	3	10	-2	3	-12	25
Cc1cccc(-c2ccc3c(c2)C2CC3CCN2Cc2ccc3c(c2)OCO3)c1 (stereo not given)	7	-2	4	-7	x	-16	x
O=C1C=C(N(CCO)Cc2ccccc2)c2ccccc2C1=O	44*	20	10	-6	x	11	29*
Cc1ccccc1-c1cccc([C@@H]2C[C@H]3[C@H](CON3C)CN2S(=O)(=O)c2ccccc2C)c1	8	-1	3	-3	x	-14	x
Nc1ccc2nn(-c3ccc(F)cc3)nc2c1	28*	6	1	1	5	-3	11
Cn1nc(C(C)(C)C)c(NC(=O)c2ccc(F)cc2)c1C(C)(C)C	31*	-4	-2	-1	1	-6	7
O=C(COC(=O)c1ccccc1)NCCCCc1ccccc1	x	x	x	-6	x	1	x
Cc1cccc(NC(=O)CN2C(=O)N/C(=C\c3ccc(-c4cccc(C(=O)O)c4)o3)C2=O)c1	81*	6	8	5	10	-14	76*
O=C(O)CC/C(=N\Nc1ccccc1[N+](=O)[O-])c1cccs1	9	3	1	18	12	18	x
O=C(Nc1ccccc1-c1ccccc1)c1ccccc1	5	3	1	-2	-2	4	x
O=C(NNS(=O)(=O)c1ccc([N+](=O)[O-])cc1)c1ccc([N+](=O)[O-])cc1	11	-1	6	2	5	11	x
CCN(C(=O)COC(=O)CCn1c(C)csc1=O)c1c(N)n(Cc2ccccc2)c(=O)[nH]c1=O	9	-1	1	1	2	5	x
O=C([C@H](Cc1ccccc1)N1C(=O)c2ccccc2C1=O)N1CCOCC1	4	-14	-7	-3	-5	2	x
CCN(CC)c1ccc(/C=N/NC(=O)c2ccc3nc[nH]c3c2)c(O)c1	26*	19	23	7	17	35	22
O=C1c2cccc3c([N+](=O)[O-])ccc(c23)C(=O)N1c1ccccn1	29*	6	13	-11	10	15	39*
CNC(=O)c1[nH]nc2c1CCc1cc(OC)ccc1-2	28*	29	15	-1	0	-3	9
Cc1nc2ccc(C(=O)N/N=C/c3cc([N+](=O)[O-])ccc3O)cc2[nH]1	27*	1	7	2	13	13	24

Source: PubChem
